Compound activity deposited in PubChem BioAssay by National Center for Advancing Translational Sciences (NCATS).
A549 tox – Nrf2 qHTS screen for inhibitors: counterscreen for cytotoxicity. A549 ARE-Fluc cells, CellTiter-Fluor viability, 18-24 h. Potency, µM (highest dose often 46 µM), most hits filed as inhibitors. 390,000 compounds, 0.16% hits. AID 504648, 2011
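A549 ARE_Fluc cells in 5% FBS OPTI-MEM were exposed to compounds in concentration-response for 18-24 h at 37 deg C. Viability was read by CellTiter-Fluor fluorescence (Ex 405/Em 525) after 30 min, before the luciferase read.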
Nrf2 activator – qHTS of Nrf2 Activators. 410,000 compounds, 0.31% hits. AREc32 ARE-luciferase reporter (MCF7-derived line), luminescence, 24 h. Potency, µM (highest dose often 46.1 µM), usual class: activators; further: nearly all actives have a fitted effect of over 65% in size
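Quantitative high-throughput format: AREc32 reporter cells, 1000 per well, received compound by pin transfer and were incubated 24 hr at 37 deg C, 5% CO2, before Steady-Glo luminescence detection.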
IDH1 R132H inh – qHTS for Inhibitors of mutant isocitrate dehydrogenase 1 (IDH1): qHTS; Isocitrate dehydrogenase [NADP] cytoplasmic (Homo sapiens), O75874; IDH1-R132H enzyme, NADPH consumption, diaphorase/resazurin fluorescence; Potency, µM (doses to about 76.6 µM), usual class: inhibitors; 390,000 compounds, 0.093% hits; AID 602179, 2012; further: nearly all actives have a fitted effect of over 65% in size
Target sequence (O75874 whole entry R132H, stated change not applied): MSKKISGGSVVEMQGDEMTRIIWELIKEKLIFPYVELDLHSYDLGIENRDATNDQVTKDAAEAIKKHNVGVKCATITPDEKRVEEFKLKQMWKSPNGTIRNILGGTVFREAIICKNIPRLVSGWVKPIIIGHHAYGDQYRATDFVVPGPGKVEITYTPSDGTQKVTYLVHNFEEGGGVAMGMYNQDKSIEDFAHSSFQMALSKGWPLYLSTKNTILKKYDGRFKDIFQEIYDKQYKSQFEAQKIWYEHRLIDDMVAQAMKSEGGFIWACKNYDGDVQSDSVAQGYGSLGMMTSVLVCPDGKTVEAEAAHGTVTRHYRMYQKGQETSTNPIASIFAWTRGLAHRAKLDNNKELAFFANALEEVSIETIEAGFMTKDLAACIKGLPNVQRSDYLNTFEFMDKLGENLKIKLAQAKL
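IDH1-R132H (0.5 ug/mL dispensed) in pH 7.5 Tris buffer was preincubated 30 min with compound, then given a substrate mix of 0.016 mM NADPH and 2 mM alpha-KG for 80 min at room temperature; remaining NADPH was read by diaphorase/resazurin fluorescence.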
Nrf2 block – Nrf2 qHTS screen for inhibitors; A549 ARE-Fluc reporter, luciferase luminescence, 18-24 h; Potency, µM (highest dose often 46 µM), most hits filed as inhibitors; 360,000 compounds, 2.1% hits; AID 504444, 2011; further: nearly all actives have a fitted effect of over 60% in size
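A549 ARE_Fluc cells, 5000/well, 5% FBS OPTI-MEM; compounds in dose-response, 18-24 h at 37 °C/5% CO2; CellTiter-Fluor viability read (Ex 405/Em 525), then BugLite luciferase luminescence = Nrf2 activity.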
ELG1 repair inh – qHTS screen for small molecules that inhibit ELG1-dependent DNA repair in human embryonic kidney (HEK293T) cells expressing luciferase-tagged ELG1; HEK293T ELG1-luciferase reporter, luminescence, 16 h; DNA damage induced by 5-fluorouridine; Potency, µM (highest dose often 46.1 µM), hits mostly inhibitors; 330,000 compounds, 2.3% hits; further: nearly all actives have a fitted effect of over 55% in size
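Reporter activity after DNA damage by 5-fluorouridine is monitored. Compound-treated cells incubate 16 hr at 37 °C, then ONE-Glo is added for 30 min before luminescence reading.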
Each line names hits and unclear results; the compound was inactive in the other large screens. In the library only some 3.8% were active in any assay of this set; here they are far more common. The call rests on the fitted dose curve; in most records, active means well fitted curve in the direction sought with a large enough effect; inconclusive means small, poorly fitted or top-dose-only effect, or another doubt; inactive means no such curve, though single readings can be large; an effect the other way counts as inactive or inconclusive.

Cc1ccnn1CC(=O)N/N=C/c1ccc([N+](=O)[O-])s1	Nrf2 block 25.9µM, ELG1 repair inh 13µM
COc1ccc(OC)c(-c2cc(C(=O)Nc3c(C)nn(Cc4ccccc4Cl)c3C)no2)c1	Nrf2 block inconclusive
COc1ccc(NC(=O)COC(=O)Cn2cnc3ccccc32)cc1	none
Cc1ccc(N(C(=O)C(F)(F)F)C(C(=O)NC2CCCCC2)c2cccs2)cc1C (stereo not drawn)	none
COc1cccc(C2c3c(ncn(-c4ccccc4C#N)c3=N)Oc3ccc4ccccc4c32)c1 (stereo not drawn)	Nrf2 block inconclusive (no result: Nrf2 activator, IDH1 R132H inh, ELG1 repair inh)
CN(Cc1ccc(OC(F)F)cc1)C(=O)/C=C/c1ccc(S(=O)(=O)N2CCOCC2)cc1	Nrf2 block 23µM, ELG1 repair inh 16µM
CC(CC(=O)N1CCc2ccccc21)S(=O)(=O)c1ccc2c(c1)NC(=O)CO2 (stereo not drawn)	none
CN(c1ccccc1)S(=O)(=O)c1cccc(NC(=O)c2ccncc2)c1	Nrf2 block inconclusive, ELG1 repair inh inconclusive
CCOC(=O)c1c(CN2CCOCC2)n(-c2ccccc2)c2cc(Br)c(O)cc12	ELG1 repair inh 23µM
COc1ccc(CN(CCC(c2ccccc2)c2ccco2)C(=O)c2ccco2)cc1 (stereo not drawn)	Nrf2 block inconclusive, ELG1 repair inh inconclusive
COc1ccc(CN2CCN(C(=O)CCC(=O)Nc3nnc(CC(C)C)s3)CC2)cc1F	Nrf2 block inconclusive, ELG1 repair inh 5.8µM
Cc1ccc2c(C)c(C(=O)N(Cc3ccc(N(C)C)cc3)Cc3ccco3)oc2c1C	none (no result: IDH1 R132H inh, ELG1 repair inh)
COc1cccc(C2=NOC(C(=O)Nc3cccnc3Cl)C2)c1OC (stereo not drawn)	ELG1 repair inh inconclusive
CCNC(=O)/C(C#N)=C/c1c(N2CCN(c3ccc(OC)cc3)CC2)nc2c(C)cccn2c1=O	Nrf2 block inconclusive, ELG1 repair inh 23.1µM
COC(=O)c1sc(N)c(C(=O)OC)c1COC(=O)C1CC(=O)N(Cc2ccco2)C1 (stereo not drawn)	ELG1 repair inh 8.2µM
Cc1ccc(NC(=O)CNc2ccc(Cl)c(Cl)c2)cc1S(=O)(=O)N(C)C	A549 tox inconclusive, Nrf2 block 12µM
O=C(Nc1ccc(Cl)cc1)C1CCN(c2nc3ccccc3n3cccc23)CC1	none (no result: ELG1 repair inh)
CC1=NCCN1CCNC(=O)Nc1ccc(C(C)(C)C)cc1	none
CCn1c(SCC(=O)c2c[nH]c3ccccc23)nnc1-c1cccs1	Nrf2 activator 11.2µM
COCC(C)N1C(=O)Cc2c1nc(N)c1c(N)nc(N3CCN(c4ccccc4F)CC3)c(C#N)c21 (stereo not drawn)	Nrf2 block 12µM, ELG1 repair inh 21µM
O=C(Cc1ccc(S(=O)(=O)N2CCOCC2)s1)Nc1cc(C(F)(F)F)ccc1N1CCCC1	Nrf2 block inconclusive, ELG1 repair inh inconclusive
Cc1nnc(NC(=O)c2ccc(S(=O)(=O)N(C)c3ccccc3)cc2)s1	Nrf2 block inconclusive
COc1ccc(-c2cc(C)no2)cc1S(=O)(=O)Nc1cccc(C)c1	Nrf2 block 23µM
